SARS PLpro yeast = qHTS of Yeast-based Assay for SARS-CoV PLP. S. cerevisiae expressing SARS-CoV PLpro, growth rescue. 330,000 compounds, 0.19% hits. Potency, µM (series often up to 32.9 µM), for the others: at the top dose activity, positive = growth rescue, most hits filed as activators; calls by dose curve; note: potency is the fitted concentration of half-maximal effect; 0% is about no effect; nearly all actives have a fitted effect of over 55% in size
Pf growth 48h = Primary qHTS for delayed death inhibitors of the malarial parasite plastid, 48 hour incubation; Potency, µM (series often up to 28.7 µM), for inactives: at the highest dose activity change, negative = inhibition, hits mostly inhibitors; P. falciparum luciferase growth in erythrocytes, 48 h; 310,000 compounds, 5.9% hits; AID 504832, 2011; note: potency is the fitted concentration of half-maximal effect; % is set by controls: 0 for no effect and ±100 for the full control effect
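Luciferase-expressing P. falciparum in infected erythrocytes (2% hematocrit, 0.1% parasitemia final) in RPMI 1640/0.5% Albumax were exposed to compound for 48 hours at 37 C, 5% CO2; growth read as luminescence.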
NS1 inh = qHTS Assay for Inhibitors of Influenza NS1 Protein Function. Potency, µM (titrated, usually from 46.1 µM), for the others: at the top dose activity, positive = more growth. 270,000 compounds, 0.4% hits. AID 2326, 2010; calls by dose curve; note: potency is the fitted concentration of half-maximal effect; actives are rising curves; nearly all actives have a fitted effect of over 50% in size
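OD600 was taken as the measure of yeast growth restored by compound in an NS1-expressing S. cerevisiae strain. Cells had been washed out of glucose medium and diluted 1:100 into galactose -URA medium, pH 6.0.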
Shiga toxin inh = A qHTS for Small Molecule Inhibitors of Shiga Toxin. Vero cells, Shiga toxin protein synthesis inhibition reporter. inhibition, % at 38.7 µM. 290,000 compounds, 9.2% hits. AID 2315, 2010; in the data active = inhibition mostly above about 28%, no sharp cut-off; inactive = mostly below about 43%; note: 0% is about no effect
Cycloheximide cs = Cycloheximide Counterscreen for Small Molecule Inhibitors of Shiga Toxin | cell reporter, cycloheximide protein synthesis inhibition counterscreen | max response, % | 300,000 compounds, 12% hits; in the data active = max response mostly above about 13%, no sharp cut-off; inactive = mostly below about 14%; note: read at 38.3 µM for the half of the compounds with a filed dose; 0% is about no effect
Pf growth 96h = Primary qHTS for delayed death inhibitors of the malarial parasite plastid, 96 hour incubation | P. falciparum luciferase reporter growth, 96 h | AID 504834, 2011 | 320,000 compounds, 6.9% hits | Potency, µM (doses to about 28.7 µM), for the others: at the highest dose activity change, negative = inhibition, hits mostly inhibitors; note: potency is the fitted concentration of half-maximal effect; % is set by controls: 0 for no effect and ±100 for the full control effect
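Delayed-death screen, second-generation endpoint: infected erythrocytes, 2% hematocrit, 0.05% parasitemia final; 96 hours at 37 C, 5% CO2; luciferase detection reagent; luminescence decrease equals reduced growth.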
Active calls of the source: *; i = inactive; ? = inconclusive; . = no result given; [ ] = dose if it differs, or a comment. Rows were chosen to be rich in hits. Some 21% of all compounds tested hit in one or more screens of this group. Unless noted, calls come from the whole dose curve; as a rule, active = well fitted inhibition curve with a large enough effect; inconclusive = small, poorly fitted or top-dose-only effect, or another doubt; inactive = no such curve, though single readings can be large or run the other way.

SMILES	SARS PLpro yeast	Pf growth 48h	NS1 inh	Shiga toxin inh	Cycloheximide cs	Pf growth 96h
O=C1NC(c2cccc(Br)c2)=N/C1=C\c1ccco1	-18%	42%	22%	86*	70*	82%
O=[N+]([O-])c1ccc(C2Nc3cccc4cccc(c34)N2)cc1	-25%	-85%	6%	-13	1	13µM*
COc1ccccc1OCC(=O)NNC(=O)C(=O)N1CCCC1	14%	13%	12%	14	5	67%
O=C(NOCc1ccccc1)c1coc(-c2ccccc2)n1	-46%	.	.	.	.	.
Cc1ccc(N2CCN(Cc3ccccc3)CC2=O)c(C)c1	6%	7%	12%	9	7	?
Cc1cc(C)c2nc(N3C(=O)C(O)=C(C(=O)c4ccco4)C3c3ccco3)sc2c1 (stereo not drawn)	-16%	4%	-3%	26	2	50%
CN(C)c1cc(-c2ccc([N+](=O)[O-])cc2)oc(=O)c1Cl	-1%	?	-2%	3	-1	?
Cc1ccc(OCCn2cc(/C=C/C(=O)O)c3ccccc32)cc1	-2%	-2%	-10%	-4	-2	?
CC[n+]1c(/C=C2\C=C(C)CC(C)(C)C2)sc2ccccc21	1%	0.33µM*	-12%	-9	-3	?
Cc1ccc(NC(=O)Nc2nc(-c3ccc(C)s3)cs2)cc1	1%	-11%	12%	-4	23	15µM*
N#CCC(=O)NNc1c([N+](=O)[O-])cc(C(F)(F)F)cc1[N+](=O)[O-]	1%	-18%	3%	5	-2	7%
COc1ccc(-c2cc(C(=O)N3CCOCC3)c3cc(C)ccc3n2)cc1	-5%	23%	-32%	44	9	.
Cc1cc(C[n+]2cc(Br)ccc2N)c2ncccc2c1	0%	9.3µM*	-13%	-3	-1	13µM*
O=C1Nc2ccccc2/C1=C/c1ccccc1F	-3%	0%[0.00184 µM]	-42%	28	13*	11%
Cc1cc2c(=O)n(C)c(SCC(=O)Nc3ccccc3C)nc2s1	2%	?	.	.	.	9.3µM*
O=C(O)c1[nH]c2ccc(Cl)cc2c1CC(=O)N1CCN(c2ccccc2)CC1	1%	-5%	?	-15	-7	.
C=CCSc1nc2ccccc2c(=O)n1Cc1ccccc1	-6%	12µM*	.	1	9	84%
O=C1C2=C(C(=O)c3ccccc31)C1O[C@](CCCCN3C(=O)c4ccccc4C3=O)(Cc3ccccc31)O2	-5%[6.58 µM]	?	-35%	i	-3	?
CC1(C)N=C(N)N=C(N)N1c1cccc(C(=O)O)c1	0%	-8%	4%	6	16	.
Cc1ccsc1/C=N/NC(=O)c1nnn(-c2nonc2N)c1-c1ccccc1	-1%	-1%	1%	28	-5	36%
Nc1cccc(NC(=O)c2ccco2)c1	1%	34%	5%	16	8.1*	?
O=C1Nc2ccccc2/C1=C/c1cnc(-c2ccccc2)[nH]1	-2%	116%	-1%	53*	59*	161%
Cc1ccc2oc(=O)c3cnn(CC(=O)NCCN(C)C)c3c2c1	-2%	-1%	-3%	10	-2	-28%
Cc1ccc(-c2ccc(OCC(=O)N3CCOCC3)cc2)cc1	-8%	70%	-16%	62*	42*	.
COc1cc2nc(/C=C/c3cc(OC)c(OC)c(OC)c3)sc2cc1SC	-2%	2.6µM*	5%	-6	-4	-102%
SMILES	SARS PLpro yeast	Pf growth 48h	NS1 inh	Shiga toxin inh	Cycloheximide cs	Pf growth 96h
CN(CC1CCCN(CCc2ccc(Cl)cc2)C1)C(=O)c1ccc2nc[nH]c2c1 (stereo not drawn)	-7%	?	2%	-39	2	?
Cc1cc(S(=O)(=O)NCc2ccccc2)ccc1OCC(=O)NCc1ccccn1	-1%	-6%	0%	-10	-2	9.3µM*
O=[N+]([O-])c1cccc(NC2=NCCC2)c1	0%	4%	7%	-5	-4	?
CCCCSc1nc2c(cnn2-c2ccccc2)c(=O)n1N	-2%	79%	-37%	94*	42*	-1%
Cc1ccc(/C(O)=C2/C(=O)C(=O)N(CCCn3ccnc3)C2c2ccccn2)cc1 (stereo not drawn)	5%	4%	-6%	-10	-2	?
CCOc1ccc(-c2nnn(CC(=O)NCc3ccc(OC)cc3)n2)cc1OCC	6%	-8%	-2%	-15	-7	-16%
